The target of assay [1] is Protein deacetylase HDAC6 (Homo sapiens) (UniProt Q9UBN7). The settings on record: at 10 µM.
Assay [2] deals with T1, Protein deacetylase HDAC6 (Homo sapiens) (UniProt Q9UBN7).
T1 sequence (whole entry): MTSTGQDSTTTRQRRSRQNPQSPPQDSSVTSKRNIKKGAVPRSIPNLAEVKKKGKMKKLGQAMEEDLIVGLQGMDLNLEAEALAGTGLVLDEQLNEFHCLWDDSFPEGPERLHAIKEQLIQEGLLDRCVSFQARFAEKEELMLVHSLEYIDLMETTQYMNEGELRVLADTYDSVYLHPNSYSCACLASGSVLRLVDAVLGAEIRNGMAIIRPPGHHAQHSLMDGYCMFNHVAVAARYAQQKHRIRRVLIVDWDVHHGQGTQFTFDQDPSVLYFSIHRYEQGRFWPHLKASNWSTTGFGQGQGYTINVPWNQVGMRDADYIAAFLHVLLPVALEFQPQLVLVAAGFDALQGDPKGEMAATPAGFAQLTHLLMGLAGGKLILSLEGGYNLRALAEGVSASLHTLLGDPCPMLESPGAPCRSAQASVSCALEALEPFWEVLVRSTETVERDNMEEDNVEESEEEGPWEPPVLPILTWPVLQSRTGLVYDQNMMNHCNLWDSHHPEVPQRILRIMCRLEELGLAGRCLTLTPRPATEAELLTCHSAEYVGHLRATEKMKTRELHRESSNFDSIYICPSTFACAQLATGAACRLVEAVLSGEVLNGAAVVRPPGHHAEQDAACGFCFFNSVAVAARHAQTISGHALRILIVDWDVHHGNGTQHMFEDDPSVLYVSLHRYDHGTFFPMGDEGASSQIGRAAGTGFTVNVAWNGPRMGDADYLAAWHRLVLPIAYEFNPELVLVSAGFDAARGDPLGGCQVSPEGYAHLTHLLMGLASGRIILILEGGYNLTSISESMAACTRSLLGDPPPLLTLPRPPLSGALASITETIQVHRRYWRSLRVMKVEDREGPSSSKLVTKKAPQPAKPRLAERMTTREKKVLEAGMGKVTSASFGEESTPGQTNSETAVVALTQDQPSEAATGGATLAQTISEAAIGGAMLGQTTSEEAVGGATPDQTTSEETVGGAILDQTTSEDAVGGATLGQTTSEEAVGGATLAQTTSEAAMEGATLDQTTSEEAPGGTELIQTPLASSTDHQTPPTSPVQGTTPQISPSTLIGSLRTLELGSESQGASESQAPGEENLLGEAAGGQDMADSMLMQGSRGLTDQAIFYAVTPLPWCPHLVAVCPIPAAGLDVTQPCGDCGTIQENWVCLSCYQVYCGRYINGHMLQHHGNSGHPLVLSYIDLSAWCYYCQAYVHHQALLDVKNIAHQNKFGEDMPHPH
The settings on record: at 10 µM. The source holds these as a separate data set.

Experimental findings from ChEMBL document CHEMBL4808148, “HDAC6 screening dataset using tau-based substrate in an enzymatic assay yields selective inhibitors and activators” (2021) are described below.

Usually inhibition stands for the change of the read-out against control, counted positive when it falls.

Among all 5,600 compounds or so, about 390 (7%) showed an effect of 50% or more. Shown is part of a subset that was picked to be rich in strong results.

With HYALURONIC ACID, CHEMBL5314376, the inhibition in assay [1] is -9.36%.

With `CC(C)C(N)=O`, the inhibition in assay [2] turned out to be 26.5%.

As for `Brc1ccc(NC2C3CC4CC(C3)CC2C4)cc1` (stereo not drawn), in assay [2], the inhibition was determined as 5.83%.

On to `O=C1C=Cc2cc(Br)ccc2C1=O`, for which the inhibition in assay [2] is 48.5%.

With `N=C(NCCC[C@H](N)C(=O)O)N[N+](=O)[O-]`, the inhibition in assay [2] was determined as 104%.

`N#Cc1ccc(N2N=C3c4ccc(C(=O)O)cc4CC[C@@H]3[C@@H]2C2CCCC2)cc1Cl`: the inhibition in assay [2] amounted to 20.4%.

Regarding `CCC[C@@H]1CC(=O)N([C@@H](CC)C(N)=O)C1`, the inhibition in assay [2] was found to be 29.1%.

Consider `C[C@@H]1COC(Nc2ccc3ncnc(Nc4ccc(OCc5nccs5)c(Cl)c4)c3c2)=N1`, for which the inhibition in assay [2] is 62.5%.

In the case of `CC(=O)Oc1ccccc1C(=O)Nc1ncc([N+](=O)[O-])s1`, the inhibition in assay [2] stood at 103%.

For `COC(=O)c1cc2c(C(F)(F)F)cc(-c3ccccc3)cc2n1O`, the inhibition in assay [2] came to 16.7%.

On to `COc1cc(OC)cc(-c2ccc3c(-c4ccc(F)cc4)n[nH]c3n2)c1`, for which the inhibition in assay [2] is 81.7%.

Regarding `NC(=O)Cc1cccc(C(=O)c2ccccc2)c1N`, the inhibition in assay [2] was 48.4%.

Regarding `O=C(O)CCc1ccc(NCc2cccc3c2CCCN3CCOc2ccccc2)cc1F`, the inhibition in assay [2] came out at 8.07%.

For `CC1=C(O)C(=O)[C@@H]2O[C@@H]2C1=O`, the inhibition in assay [2] was -8.14%.

`Cc1cc(-c2cc(OC(=O)c3ccccc3)ccc2Cl)cc2nnc(Nc3ccc(OCCN4CCCC4)cc3)nc12`: in assay [2], the inhibition is -4.96%.

For the molecule `CCCCCCCCCCCCCCCc1cccc(OCC(=O)NCCO)c1`, the inhibition in assay [2] was found to be -3.57%.

Regarding `Nc1ncnc2c1c(-c1cnc3[nH]ccc3c1)nn2C1CCCC1`, the inhibition in assay [2] is 27.2%.

`CC(C)c1nnc(-c2ccc(-c3ccccc3)nc2)n1-c1cccc2nonc12`: the inhibition in assay [2] worked out at 4.02%.

As for `CN1CCC2=C(C1)C(c1ccccc1)c1ccccc12` (stereo not drawn), in assay [2], the inhibition is -8.99%.

For `O=C(CCCl)NCCc1ccccc1`, in assay [2], the inhibition is 11.9%.

Take `CCCCCCCCCCCCCCCCCC(=O)OC[C@@H](O)[C@H]1OC[C@H](O)[C@H]1O`: the inhibition in assay [2] turned out to be 1.06%.

Consider `CC(C)COC(=O)c1ccc(N)cc1`, for which, in assay [2], the inhibition was 82.8%.

In the case of `O[AsH]O[AsH]O` (stereo not drawn), the inhibition in assay [2] stood at -5.16%.

For the molecule `CCO[C@@H]1OC(=O)C[C@@H]1NC(=O)[C@@H]1CCCN1C(=O)[C@@H](NC(=O)c1ccc(N)c(Cl)c1)C(C)(C)C`, the inhibition in assay [2] was 12.6%.

With `O=C(O)c1ccccc1NC(=O)C12CC3CC(CC(C3)C1)C2`, in assay [2], the inhibition is 8.92%.

In the case of `CN/C(=N\S(=O)(=O)c1ccc(Cl)cc1)N1CC(c2ccccc2)C(c2ccc(Cl)cc2)=N1` (racemic), in assay [2], the inhibition was 9.02%.

`C[C@H](N)C(=O)NCC(=O)N[C@H]1CSSC[C@@H](C(=O)O)NC(=O)[C@H](CO)NC(=O)[C@H]([C@@H](C)O)NC(=O)[C@H](Cc2ccccc2)NC(=O)[C@H]([C@@H](C)O)NC(=O)[C@H](CCCCN)NC(=O)[C@H](Cc2c[nH]c3ccccc23)NC(=O)[C@H](Cc2ccccc2)NC(=O)[C@H](Cc2ccccc2)NC(=O)[C@H](CC(N)=O)NC(=O)[C@H](CCCCN)NC1=O`: in assay [2], the inhibition turned out to be 15.2%.

As for `c1ccc(C2(c3ccccc3)CC2=C2NCCN2)cc1`, the inhibition in assay [2] is 17%.

For `CCOC(=O)c1c(/C(C#N)=C\N)c2ccc(Cl)c(Cl)c2n1C`, the inhibition in assay [2] is 0.46%.

Regarding `Cc1cc(C)c(NC(=O)N(Cc2ccc3c(c2)Cc2ccccc2-3)C2CCCCCC2)c(C)c1`, in assay [2], the inhibition was 0.9%.

Consider `COC1/C=C/OC2(C)Oc3c(C)c(O)c4c(O)c(c(/C=N/N=C/N5CCCCC5)c(O)c4c3C2=O)NC(=O)/C(C)=C\C=C\C(C)C(O)C(C)C(O)C(C)C(OC(C)=O)C1C` (stereo not drawn), for which the inhibition in assay [2] is 5.78%.

For `CCC(=O)NO`, in assay [2], the inhibition turned out to be 83.8%.

For `Cn1cc(C(=O)c2cccc3ccccc23)cc1C(=O)O`, in assay [2], the inhibition was 25%.

Regarding `N=C(Nc1ccccc1)Nc1ccccc1`, the inhibition in assay [2] was 15.5%.

`CCOC(=O)[C@H](CCc1ccccc1)N[C@@H](C)C(=O)N1C(=O)N(C)C[C@H]1C(=O)O`: in assay [2], the inhibition worked out at 15.9%.

In the case of `CCN1CCCC(OC(=O)C(c2ccccc2)c2ccccc2)C1` (stereo not drawn), the inhibition in assay [2] is -1.02%.

As for `O=C(Oc1cccc2cccnc12)c1ccccc1`, the inhibition in assay [2] was determined as 87.1%.

In the case of `COc1nc(N)nc2c1ncn2[C@@H]1O[C@H](CO)[C@@H](O)[C@@H]1O`, the inhibition in assay [2] amounted to 35.9%.

On to `COc1ccccc1OC(=O)CNC(=O)Cc1ccc(C(=O)c2ccc(C)cc2)n1C`, for which the inhibition in assay [2] was determined as 27.4%.

For `Cc1ccc(NCCCc2ccccc2)c(N)c1`, the inhibition in assay [2] amounted to 78.2%.

Consider `CCNC1=Nc2ccc(Cl)cc2C(C)(c2ccccc2)O1` (stereo not drawn), for which the inhibition in assay [2] turned out to be 3.39%.

Consider `O=C(O[C@@H]1Cc2c(O)cc(O)cc2O[C@@H]1c1cc(O)c(O)c(O)c1)c1cc(O)c(O)c(O)c1`, for which, in assay [2], the inhibition was 11.9%.

`CCOC(=O)c1ccccc1OC(N)=O`: in assay [2], the inhibition was 7.12%.

Regarding `NC(=O)c1[nH]cnc1O`, the inhibition in assay [2] worked out at 3.67%.

Take `CN(Cc1cccc(-c2ccccc2)c1)C(=O)Oc1ccc(-c2ccc(C(N)=O)cc2)cc1`: the inhibition in assay [2] came to 25.7%.

Turning to `CN(C)c1nc(N)c(C(=O)Nc2cccnc2)nc1Cl`, the inhibition in assay [2] was 100%.

As to `NS(=O)(=O)c1ccc2c(c1)C1C=CCC1C(c1ccc(Br)cc1)N2` (stereo not drawn), the inhibition in assay [2] was found to be 8.71%.

`C=C1/C(=C\C=C2/CCC[C@]3(C)[C@@H]([C@H](C)/C=C/[C@H](C)C(C)(C)O)CC[C@@H]23)C[C@@H](O)C[C@@H]1O`: the inhibition in assay [2] is -3.96%.

As to `CCOc1ccc(/C=C2\NCCc3cc(OCC)c(OCC)cc32)cc1OCC`, in assay [2], the inhibition was 7.94%.

For the molecule `Cc1cccc(/C=N/Nc2cc(N3CCOCC3)n3nc(-c4ccncc4)cc3n2)c1`, in assay [2], the inhibition is -1.46%.

On to `Nc1nc(=O)c2sc(=O)n([C@@H]3O[C@H](CO)[C@@H](O)[C@H]3O)c2[nH]1`, for which the inhibition in assay [2] was 7.72%.

Consider `CCCC[C@H](NC(C)=O)C(=O)N[C@H]1CC(=O)NCCCC[C@@H](C(=O)O)NC(=O)[C@H](Cc2c[nH]c3ccccc23)NC(=O)[C@H](CCCNC(=N)N)NC(=O)[C@@H](Cc2ccccc2)NC(=O)[C@H](Cc2c[nH]cn2)NC1=O`, for which the inhibition in assay [2] amounted to 38.5%.

With `O=C(O)c1ccccc1C(=O)Nc1ccc(-c2ccccc2)cc1`, in assay [2], the inhibition was determined as 68%.

For the molecule `COc1ccc(N(C(=O)Oc2c(C)cccc2C)c2ccnc(Nc3ccc(N4CCN(C)CC4)cc3)n2)c(OC)c1`, the inhibition in assay [2] stood at 102%.

Consider `CC[N+](C)(CC)CCC[n+]1c(-c2ccccc2)c2cc(N)ccc2c2ccc(N)cc21`, for which the inhibition in assay [2] was 60.2%.

As for `O=C(O)c1ccccc1NCCc1ccccc1`, the inhibition in assay [2] was determined as 42.4%.

As for `O=C(Nc1cc(C(F)(F)F)cc(C(F)(F)F)c1)Nc1c(Br)cc(Br)cc1-c1nnn[nH]1`, the inhibition in assay [2] was found to be 0.45%.

Consider `C[C@H]1C[C@@H]2[C@H]([C@@H](O)C[C@@]3(C)[C@H]2CC[C@]3(O)C(=O)COC(=O)CCC(=O)O)[C@@]2(C)C=CC(=O)C=C12`, for which the inhibition in assay [2] came out at 27.4%.
